Here are results for 40 molecules from PubChem BioAssay (NCATS).

Molecules are shown by their SMILES. Results filed as inconclusive are left out. The source made the active and inactive calls. Calls come from the whole dose curve; as a rule, active = well fitted cell-killing curve with a large enough effect; inconclusive = small, poorly fitted or top-dose-only effect, or effect the other way; inactive = no such curve, though single readings can be large or run the other way.
Potency is the fitted concentration of half-maximal effect.

This assay in a line: Quantitative High-Throughput drug screen in 47 multiple myeloma cell lines against the NCATS MIPE library collection: Karpas25_ECACC cell viability assay (AID 1918968; note: nearly all actives have a fitted effect of over 35% in size). To be noted: Karpas25 myeloma viability, CellTiter-Glo ATP, 48 h; series mostly up to 45.8 µM. The source says:
PI: Beverly A. Mock Ph.D.
Laboratory of Cancer Biology and Genetics,
Center for Cancer Research, National Cancer Institute,
National Institute of Health, Bethesda, Maryland
Drug resistance and disease progression are common in multiple myeloma (MM) patients, underscoring the need for new therapeutic combinations. […] We hypothesized that effective combinations would reduce MYC expression and enhance p16 activity. […] These preclinical data identify potentially useful drug combinations for evaluation in drug-resistant MM and reveal potential mechanisms of combined drug sensitivity.
Described herein is the primary MIPE qHTS used to cherrypick compounds. Validated compounds were then further tested for potential synergistic activiy.
[1] Peat TJ, Gaikwad SM, Dubois W, Gyabaah-Kessie N, Zhang S, Gorjifard S, Phyo Z, Andres M, Hughitt VK, Simpson RM, Miller MA, Girvin AT, Taylor A, Williams D, D'Antonio N, Zhang Y, Rajagopalan A, Flietner E, Wilson K, Zhang X, Shinn P, Klumpp-Thomas C, McKnight C, Itkin Z, Chen L, Kazandijian D, Zhang J, Michalowski AM, Simmons JK, Keats J, Thomas CJ, Mock BA. Drug combinations identified by high-throughput screening promote cell cycle transition and upregulate Smad pathways in myeloma. Cancer Lett. 2023 Aug 1;568:216284. doi: 10.1016/j.canlet.2023.216284. Epub 2023 Jun 24. PMID: 37356470; PMCID: PMC10408729.
SEQUENCE No. (e.g., 1, 2, 3, etc.); […] (e.g., Cells, Incubation, Reagent, etc.); VALUE and DESCRIPTION.
1; Cells; 5 uL; white, solid bottom 1536-well Greiner assay plate.
2; Compounds; 23 nL; Kalypsis pin tool (Wako USA) equipped with a 1536-well pin head to transfer to the assay plates.
3; Incubation; 48 hours; 37C incubation.
4; Reagent;5uL; CellTiter Glo (Promega).
5; Detector; 425V; Luminescence; Viewlux PerkinElmer.
NOTES (numbers refer to Sequence numbers above)
1. The cell-based screening methods employed in this study were like those previously published. Briefly, the corresponding myeloma cell lines were screened in 1,536-well plates with 500 cells, 5-uL per well for inhibition of cell viability (assessed by measuring ATP levels with CellTiterGlo).
2. NCATS MIPE 4.0 library of approved and investigational drugs were added using the Kalypsis pin tool. Wells treated with DMSO only for 100% viability and media only wells for 0% viability were used as controls.
3. The assay plates were covered and incubated for 48 hours in a 37C, 5% CO2 incubator with controlled humidity.
4. After 48 hours, CellTilter-GloTM luminescent substrate mix (Promega) reagent was added to the assay plate and plates we incubated for 5 min at room temperature.
5. Signal was measured as median relative luminescence units on a ViewLux (PerkinElmer) multiplate reader.
[1] Heske CM, Davis MI, Baumgart JT, Wilson K, Gormally MV, Chen L, Zhang X, Ceribelli M, Duveau DY, Guha R, Ferrer M, Arnaldez FI, Ji J, Tran HL, Zhang Y, Mendoza A, Helman LJ, Thomas CJ. Matrix Screen Identifies Synergistic Combination of PARP Inhibitors and Nicotinamide Phosphoribosyltransferase (NAMPT) Inhibitors in Ewing Sarcoma. Clin Cancer Res. 2017 Dec 1;23(23):7301-7311. doi: 10.1158/1078-0432.CCR-17-1121. Epub 2017 Sep 12. PMID: 28899971; PMCID: PMC6636827.
(Cellular ATP, detected with luciferase, serves as a proxy for viable cell number.)
In the case of `O=NN(CCCl)C(=O)NCCCl`, the Potency result was “inactive”. On to `Cn1cnc([N+](=O)[O-])c1Sc1ncnc2nc[nH]c12`, for which the Potency was 16.6 µM (active).

Consider `Cc1cc(-c2ccc(CC(=O)Nc3ccc(-c4cccnc4)cc3)cc2)ccn1`, for which the Potency was 18.7 µM (active). As to `CCOc1ccn(-c2ccc(F)cc2)c(=O)c1C(=O)Nc1ccc(Oc2ccnc(N)c2Cl)c(F)c1`, the Potency is 2.35 µM (active). In the case of `COc1ccc2c3n(c(=NC(=O)c4cccnc4)nc2c1OC)CCN3`, the Potency was 5.9 µM (active). For `CC[C@H](Nc1ncnc2nc[nH]c12)c1nc2cccc(F)c2c(=O)n1-c1ccccc1`, the Potency is 11.8 µM (active). With `COc1cc(Oc2ccnc3cc(OC)c(OC)cc23)ccc1NC(=O)NC(C)c1nccs1` (stereo not given), the Potency is 23.5 µM (active).

Regarding `CNC(=O)c1ccc(C)c(-n2c(C)cc(OCc3ccc(F)cc3F)c(Br)c2=O)c1`, the Potency is 8.33 µM (active).

With `NNCCc1ccccc1`, the Potency is 8.33 µM (active).

`Cc1ccc(N(CC2=NCCN2)c2cccc(O)c2)cc1`: the Potency is 4.69 µM (active). `CCc1cncnc1N1CCN(Cc2nc3ccc(C(F)(F)F)cc3[nH]2)CC1`: the Potency was 5.26 µM (active). `O=C(O)[C@@H](c1ccc(OCc2ccc3ccccc3n2)cc1)C1CCCC1`: the Potency entry was “inactive”.

In the case of `Cc1cc2c(C(C)C)c(O)c(O)c(C=O)c2c(O)c1-c1c(C)cc2c(C(C)C)c(O)c(O)c(C=O)c2c1O`, the Potency was 5.9 µM (active). For `O=C1CCC(N2C(=O)c3ccccc3C2=O)C(=O)N1` (stereo not given), the Potency entry was “inactive”. Regarding `Cc1cc(C=c2sc3nc4ccccc4n3c2=O)c(C)n1-c1ccccc1`, the Potency entry is “inactive”. In the case of `CN1CCN(CCCN2c3ccccc3Sc3ccc(C(F)(F)F)cc32)CC1` it was 4.18 µM (active).

As for `O=C1[C@H](Cc2ccc(O)cc2)N2C(=O)CCN(C(=O)NCc3ccccc3)[C@H]2CN1Cc1cccc2ccccc12`, the Potency is 14.8 µM (active). With `CCOc1cc(C(=O)Nc2ccc(Cl)c(-c3nc4ccccc4[nH]3)c2)cc(OCC)c1OCC`, the Potency is 10.5 µM (active). `COc1ccc([C@@H]2CC(=O)c3c(O)cc(O[C@@H]4O[C@H](CO[C@@H]5O[C@@H](C)[C@H](O)[C@@H](O)[C@@H]5O)[C@@H](O)[C@H](O)[C@@H]4O)cc3O2)cc1O`: the Potency result was “inactive”.

As for `CNC[C@H](O)c1cccc(O)c1`, the Potency is 4.69 µM (active). Consider `CS(=O)(=O)c1ccc(C(=O)Nc2ccc(Cl)c(-c3ccccn3)c2)c(Cl)c1`, for which the Potency is 9.35 µM (active).

As for `CC(=O)Oc1ccccc1C(=O)O`, the Potency result was “inactive”.

Consider `Nc1nccc(-c2ccc3noc(-c4ccc(Cl)cc4)c3c2)n1`, for which the Potency entry is “inactive”. In the case of `CO[C@@H]1[C@H](N(C)C(=O)c2ccccc2)C[C@H]2O[C@]1(C)n1c3ccccc3c3c4c(c5c6ccccc6n2c5c31)C(=O)NC4`, the Potency was 2.35 µM (active). In the case of `CCn1c(-c2nonc2N)nc2cnc(Oc3cccc(NC(=O)c4ccc(OCCN5CCOCC5)cc4)c3)cc21`, the Potency is 2.35 µM (active). As to `Cc1n[nH]c(C)c1Cc1sc2c(c1C(=O)N1C[C@H](O)CO1)c(=O)n(C)c(=O)n2CC(C)C`, the Potency result is “inactive”.

For the molecule `S=C(NCc1ccc2c(c1)OCO2)N1CCN(c2ncnc3c2oc2ccccc23)CC1`, the Potency is 0.303 µM (active). As to `CCOc1cc(C=C2C(=O)N(c3ccccc3)N=C2C)cc(Cl)c1OCC(=O)OC`, the Potency is 8.33 µM (active). Take `CCCS(=O)(=O)Nc1ccc(F)c(C(=O)c2c[nH]c3ncc(-c4ccc(Cl)cc4)cc23)c1F`: the Potency was 9.35 µM (active). Take `c1ccc([C@H]2CN3CCSC3=N2)cc1`: the Potency result was “inactive”. Consider `C[C@H](NC(=O)Cc1cc(F)cc(F)c1)C(=O)N[C@@H]1C(=O)N(C)c2ccccc2-c2ccccc21`, for which the Potency is 5.26 µM (active). In the case of `CS(=O)(=O)c1cccc(CNc2nc(Nc3ccc4c(c3)CCC(=O)N4)ncc2C(F)(F)F)c1` it was 18.7 µM (active). Consider `CC(C)C[C@H](NC(=O)[C@@H](O)[C@H](N)Cc1ccccc1)C(=O)O`, for which the Potency was 20.9 µM (active). As to `COc1ccc(-c2ccc3c(N4CCOC[C@H]4C)nc(N4CCOC[C@H]4C)nc3n2)cc1CO`, the Potency is 0.0166 µM (active).

With `N=c1nc(N2CCCCC2)cc(N)n1O`, the Potency was 26.4 µM (active). The same measure for `COc1cccc2cc(-c3nc(C4CCC(C(=O)O)CC4)n4ncnc(N)c34)[nH]c12` (stereo not given): 0.662 µM (active).

Consider `COc1ccc(CC2=NN3C([C@@H](CCc4ccccc4)[C@@H](C)O)=NC(C)C3C(=O)N2)cc1OC` (stereo not given in full), for which the Potency entry is “inactive”. In the case of `Cc1cn[nH]c1`, the Potency is 0.59 µM (active). For the molecule `Cc1csc(NC(=O)c2sc3nc4c(c(C(F)(F)F)c3c2N)CCC4)n1`, the Potency was 1.48 µM (active).

For `COc1ccc(COc2cc3oc(=O)c4cc(C(C)O)ccc4c3cc2OC)cc1` (stereo not given), the Potency was 18.7 µM (active).
